Hit rate of the full screen: of about 320,000 compounds, about 3,100 (0.97%) were called active.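 Rule for the calls: active = mean replicate inhibition of at least 70% and a set share of replicates each scoring 70 or more; inconclusive = meets just one of the two criteria; inactive = fails both criteria.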 This excerpt belongs to a sample that is enriched for actives.
The molecules below were run against Scavenger receptor class B member 1 (Mus musculus) (UniProt Q61009) (assay: inhibitors of SR-BI mediated HDL lipid uptake, primary screen, ldlA[mSR-BI] cells, fluorescence, single point (AID 488896;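 note: 0% = median of neutral control wells and 100% = median of positive control wells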)). Conditions: ldlA[mSR-BI] CHO cells, DiI-HDL uptake fluorescence, 3 h; at 12.5 µM; hits give high values.
Scavenger receptor class B member 1 (Mus musculus), sequence (Q61009 whole entry, looked up): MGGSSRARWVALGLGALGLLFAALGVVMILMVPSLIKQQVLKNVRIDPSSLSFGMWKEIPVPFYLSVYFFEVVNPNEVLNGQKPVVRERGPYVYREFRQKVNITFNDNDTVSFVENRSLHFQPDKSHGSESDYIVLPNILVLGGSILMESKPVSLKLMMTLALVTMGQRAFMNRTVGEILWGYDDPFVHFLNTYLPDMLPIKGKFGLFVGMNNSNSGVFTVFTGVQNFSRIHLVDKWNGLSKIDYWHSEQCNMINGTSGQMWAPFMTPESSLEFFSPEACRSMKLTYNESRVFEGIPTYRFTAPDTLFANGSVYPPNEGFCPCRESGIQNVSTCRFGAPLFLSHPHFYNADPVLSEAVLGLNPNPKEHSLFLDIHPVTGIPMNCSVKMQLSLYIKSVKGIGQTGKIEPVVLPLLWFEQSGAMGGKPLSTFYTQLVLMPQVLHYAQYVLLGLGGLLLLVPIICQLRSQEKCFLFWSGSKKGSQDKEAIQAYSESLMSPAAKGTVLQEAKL

**Q.** With `COc1ccc(C(CNC(=O)c2cccc(NS(=O)(=O)c3ccc(C)c(F)c3)c2)N2CCCC2)cc1` (stereo not given) as the molecule, how does the inhibition read?
**A.** -24.5% (inactive)

**Q.** With `COc1ccc(Br)cc1C(=O)NC(=S)Nc1cc(-c2nc3ccccc3[nH]2)ccc1C` as the molecule, how does the inhibition read?
**A.** 60.8% (inactive)

**Q.** `CCCc1cc(=O)[nH]c(SCC(=O)c2cc(C)n(CCC)c2C)n1` was tested. Which inhibition did it give?
**A.** 10.7% (inactive)

**Q.** How did the inhibition turn out when `Cc1ccc(-n2c(SCC(=O)Nc3ncc(Cl)cc3Cl)nc3ccccc32)cc1` was run?
**A.** 78.1% (active)

**Q.** `O=[N+]([O-])c1cc(S(=O)(=O)Nc2cccc(Cl)c2)ccc1N=Nc1c(O)[nH]c2ccccc12` was tested. Which inhibition did it give?
**A.** 101% (active)

**Q.** For `Cc1ccc(OCC(=O)Nc2ccc(N3CCN(C(=O)c4ccco4)CC3)cc2)c(C)c1`, which inhibition is on record?
**A.** 78% (active)

**Q.** With `CCOc1ccc(NC(=O)c2ccc(NC(=O)CN3C(=O)C(=O)N(CC(C)C)C3=O)cc2)cc1` as the molecule, how does the inhibition read?
**A.** 75.7% (active)

**Q.** With `O=C(Nc1cccc(S(=O)(=O)N2CCCCC2)c1)c1ccc2c(c1)OCO2` as the molecule, how does the inhibition read?
**A.** 8.54% (inactive)

**Q.** `O=[N+]([O-])c1cccc(C=NN=Cc2ccccc2O)c1` was tested. Which inhibition did it give?
**A.** 45.3% (inactive)

**Q.** `Cc1cccc(NC(=O)Nc2ccc(OCc3ccccc3)cc2)n1` was tested. Which inhibition did it give?
**A.** 17.6% (inactive)

**Q.** Which inhibition does the source give for `O=C(O)c1ccccc1C(=O)Nc1nc(-c2ccccc2)cs1` here?
**A.** -7.75% (inactive)

**Q.** Which inhibition does the source give for `CCC(=O)N1CCc2cc(Br)c(S(=O)(=O)NCCN3CCCCC3CC)cc21` (stereo not given) here?
**A.** 11.6% (inactive)

**Q.** With `O=C(N/N=C/c1ccc(OC(=O)c2ccccc2Cl)cc1)c1ccc(O)cc1` as the molecule, how does the inhibition read?
**A.** 44.4% (inactive)

**Q.** Which inhibition does the source give for `Nc1cc(=O)n(Cc2ccccc2)c(=O)n1Cc1ccccc1` here?
**A.** 0.22% (inactive)

**Q.** Which inhibition does the source give for `Cn1c(=O)[nH]c2c(c(C(=O)O)nn2C)c1=O` here?
**A.** -13.4% (inactive)

**Q.** `O=C(c1cc(-c2ccc(Cl)s2)nc2ccccc12)N1CCOCC1` was tested. Which inhibition did it give?
**A.** 19.5% (inactive)

**Q.** With `Cc1ccc(SCc2c(C(=O)N/N=C/c3cccnc3)nnn2-c2nonc2N)cc1` as the molecule, how does the inhibition read?
**A.** -5.04% (inactive)

**Q.** `CC1(C)C(=O)CCC2(C)C1=CCC1C2C(=O)CC2(C)C1CCC2(O)C(=O)CO` (stereo not given) was tested. Which inhibition did it give?
**A.** -7.32% (inactive)

**Q.** For `C/C(=N\NC(=O)c1ccoc1C)c1ccccc1O`, which inhibition is on record?
**A.** 95.2% (active)

**Q.** With `CCC1([N+](=O)[O-])COC(c2ccc(C)cc2)OC1` (stereo not given) as the molecule, how does the inhibition read?
**A.** -12.8% (inactive)

**Q.** `CN(C(=O)c1cccc(NC(=O)Cc2ccc(NC(=O)C3CCCN(C(=O)C4CC4)C3)cc2)c1)C1CC1` (stereo not given) was tested. Which inhibition did it give?
**A.** 70% (inactive)

**Q.** Which inhibition does the source give for `CC(C)(C)C(=O)OCc1nc(-c2ccc(O)c(O)c2)cs1` here?
**A.** -7.58% (inactive)

**Q.** With `CC(C)(C)c1ccc(C(=O)NCCC(=O)NCc2ccco2)cc1` as the molecule, how does the inhibition read?
**A.** -4.1% (inactive)

**Q.** With `O=C(Cc1ccc(NC(=O)C2CCCN(C(=O)C3CCCCC3)C2)cc1)Nc1cccc(C(=O)N2CCCCC2)c1` (stereo not given) as the molecule, how does the inhibition read?
**A.** 43.2% (inactive)

**Q.** `O=C(CNC(=O)c1cccnc1)N/N=C/c1cccnc1` was tested. Which inhibition did it give?
**A.** -11% (inactive)

**Q.** `NC(=O)C1CCN(C(=O)c2cc(S(=O)(=O)N3CCN(c4ccccc4)CC3)ccc2Cl)CC1` was tested. Which inhibition did it give?
**A.** -3.45% (inactive)

**Q.** With `Cc1ccc(OCCNC(=O)c2cccc(S(=O)(=O)N3CCN(Cc4ccccc4)CC3)c2)cc1` as the molecule, how does the inhibition read?
**A.** 20.6% (inactive)

**Q.** Which inhibition does the source give for `COc1cc2c(cc1OC)C1C(=O)c3cc(OS(C)(=O)=O)c(OC)cc3C1N(C)C2=O` (stereo not given) here?
**A.** -1% (inactive)

**Q.** `Nc1ncnc2c1cnn2C1CC(O)C(CO)O1` (stereo not given) was tested. Which inhibition did it give?
**A.** -3.29% (inactive)

**Q.** `CN(O)C(=S)c1ccccc1` was tested. Which inhibition did it give?
**A.** -24.5% (inactive)

**Q.** For `Cc1ncc(CO)c(/C=N/NC(=O)c2cccc(S(=O)(=O)N3CCCC3)c2)c1O`, which inhibition is on record?
**A.** 84.8% (active)

**Q.** `Cn1cc(C(=O)c2ccc(Cl)cc2Cl)cc1C(=O)NN` was tested. Which inhibition did it give?
**A.** 25.2% (inactive)

**Q.** With `FC(F)(F)c1ccc(-c2cccc3c2C2CC3CCN2Cc2ccccc2)cc1` (stereo not given) as the molecule, how does the inhibition read?
**A.** -20.1% (inactive)

**Q.** For `C=CCNC(=O)c1sc(SC)cc1-c1ccc(Cl)cc1`, which inhibition is on record?
**A.** 73.9% (active)

**Q.** With `Cc1ccc(C(=O)O)c(NC=O)c1OCc1ccccc1` as the molecule, how does the inhibition read?
**A.** -19.3% (inactive)

**Q.** Which inhibition does the source give for `COc1ccc2cc(C(=O)NCC3CCCO3)[nH]c2c1` (stereo not given) here?
**A.** -25.3% (inactive)

**Q.** For `COc1ccc(NC(=O)c2cc3nc(-c4ccccc4)cc(C)n3n2)cc1OC`, which inhibition is on record?
**A.** -10.7% (inactive)

**Q.** `C=CCNC(=O)c1cc(-c2ccccc2O)on1` was tested. Which inhibition did it give?
**A.** 44.1% (inactive)

**Q.** For `O=C(NNc1c2ccccc2nc2ccccc12)c1cc2ccccc2cc1O`, which inhibition is on record?
**A.** 117% (active)

**Q.** Which inhibition does the source give for `O=C(CC1SC(N2CCOCC2)=NC1=O)Nc1ccccc1F` (stereo not given) here?
**A.** -4.16% (inactive)

**Q.** Which inhibition does the source give for `CN(C(=O)c1ccccn1)c1nnc(-c2ccccn2)s1` here?
**A.** -7.4% (inactive)

**Q.** `C[n+]1cccc(C(=O)O)c1` was tested. Which inhibition did it give?
**A.** -14.9% (inactive)

**Q.** For `Cc1ccc(-n2c(SCC(=O)N/N=C/C=C/c3ccccc3[N+](=O)[O-])nc3ccccc3c2=O)cc1`, which inhibition is on record?
**A.** 74% (active)

**Q.** How did the inhibition turn out when `CC/C(=C\c1ccc(Cl)cc1)c1ccncc1` was run?
**A.** 29.1% (inactive)

**Q.** How did the inhibition turn out when `COc1cc(/C=N/NC(=O)c2ccoc2C)ccc1OCCN1CCCCC1` was run?
**A.** 3.01% (inactive)

**Q.** For `Cc1ccc(Nc2c(O)nc[nH]c2=O)cc1C`, which inhibition is on record?
**A.** 4.84% (inactive)

**Q.** How did the inhibition turn out when `COc1cccc(N(CC(=O)NC2CCCC2)C(=O)Cn2nnc(-c3ccc(C)cc3)n2)c1` was run?
**A.** 73.6% (active)

**Q.** Which inhibition does the source give for `Cc1ccc(C)c(N2CCN(C(=O)Cn3ncn4cccc4c3=O)CC2)c1` here?
**A.** 10.1% (inactive)

**Q.** How did the inhibition turn out when `O=c1c2ccccc2ncn1CCc1ccncc1` was run?
**A.** -5.47% (inactive)

**Q.** With `COc1ccc(OC)c(NC(=O)c2cccc(S(=O)(=O)N3CCN(C(C)=O)CC3)c2)c1` as the molecule, how does the inhibition read?
**A.** 10.1% (inactive)

**Q.** With `O=C(Cc1ccc([N+](=O)[O-])cc1)NCCc1ccc2c(c1)OCO2` as the molecule, how does the inhibition read?
**A.** 30.8% (inactive)

**Q.** Which inhibition does the source give for `COc1ccc(C(CNC(=O)c2ccc(S(=O)(=O)Nc3ccccc3C)cc2)N2CCOCC2)cc1` (stereo not given) here?
**A.** -2.84% (inactive)

**Q.** With `CC(=O)N1CCc2ccc(N)cc21` as the molecule, how does the inhibition read?
**A.** 12.2% (inactive)

**Q.** How did the inhibition turn out when `Oc1[nH]c2ccccc2c1N=Nc1c(F)c(F)c(F)c(F)c1F` was run?
**A.** 15.7% (inactive)

**Q.** For `COc1ccc(-c2nc3n(c2Br)CCC3)cc1`, which inhibition is on record?
**A.** 4.81% (inactive)
